Assay [1] in a line: qHTS assay to identify small molecule antagonists of the peroxisome proliferator-activated receptor gamma (PPARg) signaling pathway - cell viability counter screen (AID 743194). Further: nearly all actives have a fitted effect of over 55% in size. The essentials: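 PPARg-UAS-bla HEK293H cells were plated, rested 5 h at 37 C, then treated with compounds plus rosiglitazone (50 nM final) for 17 h at 37 C; viability was then read by CellTiter-Glo luminescence after 30 min at room temperature.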
(qHTS replaces the single test concentration by a dilution series.)

Assay [2] in a line: qHTS assay for small molecule agonists of the antioxidant response element (ARE) signaling pathway (AID 743202; active means well fitted activation curve with a large enough effect in the signal ratio in the repeat runs, not every such curve was filed as active; the % refers to the signal ratio). In short, it runs like this: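 Read-out: LiveBLAzer B/G FRET substrate fluorescence after 2 h at room temperature, following 16 h compound treatment at 37 C of HepG2 cells carrying an ARE-driven beta-lactamase reporter.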
Assay [3] can be described thus: qHTS assay for small molecule agonists of the antioxidant response element (ARE) signaling pathway - cell viability counter screen (AID 743203; calls by dose curve; further: nearly all actives have a fitted effect of over 55% in size). The essentials:
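Seeded at 2,000 cells/well, ARE-bla HepG2 cells were incubated 5 hrs before compound addition. After 16 hrs of treatment at 37C with 5% CO2, CellTiter-Glo reagent was added and luminescence read 30 min later.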

Assay [4] is described as follows: qHTS assay for small molecule activators of the heat shock response signaling pathway (AID 743210; active means well fitted activation curve with a large enough effect in the signal ratio in the repeat runs, with a control signal flat, not every such curve was filed as active; the % refers to the signal ratio; further: series mostly up to about 63 µM). In short, it runs like this:
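HSE-bla HeLa cells (beta-lactamase reporter under heat shock response elements) were exposed to compounds for 5 h at 37 C, then loaded with LiveBLAzer B/G FRET substrate for 2.5 h at room temperature before fluorescence reading.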

Assay [5] is described as follows: qHTS assay to identify small molecule antagonists of the peroxisome proliferator-activated receptor delta (PPARd) signaling pathway - cell viability counter screen (AID 743213). Further: nearly all actives have a fitted effect of over 50% in size. In short, it runs like this:
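Cytotoxicity counter screen: CellTiter-Glo luminescence read 30 min after addition, in the same wells as the reporter assay. There, PPARd UAS-bla HEK293H cells (3000/well) were treated 17 h at 37 C with compound and 300 nM L165041.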

The target of assay [6] is Bile acid receptor (Homo sapiens) (UniProt Q96RI1). In words: qHTS assay to identify small molecule antagonists of the farnesoid-X-receptor (FXR) signaling pathway (AID 743217; active means well fitted inhibition curve with a large enough effect in the signal ratio in the repeat runs, not every such curve was filed as active; the % refers to the signal ratio). In short, it runs like this:
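Antagonist mode against 50 uM (final) chenodeoxycholic acid stimulation in FXR-bla HEK 293T cells, 16 h at 37 °C. Inhibition detected as reduced beta-lactamase activity via LiveBLAzer B/G FRET fluorescence after 2 h at room temperature.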

Assay [7] is described as follows: qHTS assay to identify small molecule agonists of the farnesoid-X-receptor (FXR) signaling pathway - cell viability counter screen (AID 743218). Further: nearly all actives have a fitted effect of over 45% in size. The essentials:
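Cytotoxicity counter-screen run in parallel, same wells: FXR-UAS-bla HEK 293T cells dosed 16 h at 37 C, viability read by CellTiter-Glo luminescence after 30 min at room temperature.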

Assay [8] deals with Bile acid receptor (Homo sapiens) (UniProt Q96RI1). In words: qHTS assay to identify small molecule agonists of the farnesoid-X-receptor (FXR) signaling pathway (AID 743220; active means well fitted activation curve with a large enough effect in the signal ratio in the repeat runs, not every such curve was filed as active; the % refers to the signal ratio). The essentials:
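Beta-lactamase reporter under UAS control in GeneBLAzer FXR HEK 293T cells (5000/well) measured with LiveBLAzer FRET substrate after 2 h at room temperature. Compound exposure lasted 16 h at 37C.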

Assay [9] is described as follows: qHTS assay to identify small molecule antagonists of the farnesoid-X-receptor (FXR) signaling pathway - cell viability counter screen (AID 743221; active means well fitted cell-killing curve with a large enough effect in the repeat runs, not every such curve was filed as active; further: nearly all actives have a fitted effect of over 50% in size). In short, it runs like this:
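GeneBLAzer FXR-UAS-bla HEK 293T cells, compound plus chenodeoxycholic acid (50 uM final), 16 h at 37 C. CellTiter-Glo added to the same wells after the beta-lactamase read; luminescence read after 30 min at room temperature as viability.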

Assay [10] deals with Vitamin D3 receptor (Homo sapiens) (UniProt P11473). Briefly: qHTS assay to identify small molecule agonists of the vitamin D receptor (VDR) signaling pathway (AID 743222; calls by dose curve). In short, it runs like this:
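Quantitative HTS agonist-mode screen: compounds in DMSO were pin-transferred onto VDR-bla cells and incubated 16 h at 37C, 5% CO2. Reporter activity was detected with LiveBLAzer B/G FRET substrate after 2 h at room temperature.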

A short description of assay [11]: qHTS assay for small molecule activators of the heat shock response signaling pathway - cell viability counter screen (AID 743209). Further: nearly all actives have a fitted effect of over 50% in size. In short, it runs like this:
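First, HSE-bla HeLa cells were seeded at 1500 cells/well and kept overnight at 37 C. Next, compounds were pinned in and incubated 5 h. After the FRET substrate step, CellTiter-Glo was added and luminescence read 30 min later.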

Assay [12] can be described thus: qHTS assay to identify small molecule agonists of the peroxisome proliferator-activated receptor delta (PPARd) signaling pathway - cell viability counter screen (AID 743211). Further: nearly all actives have a fitted effect of over 55% in size. In short, it runs like this:
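PPARd-bla HEK293H cells (3000/well) were pre-incubated 5 h at 37 C, then exposed to compound for 17 h at 37 C. After 2 h with LiveBLAzer substrate, CellTiter-Glo was added to the same wells; luminescence read after 30 min at room temperature.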

The target of assay [13] is Peroxisome proliferator-activated receptor delta (Homo sapiens) (UniProt Q03181). In words: qHTS assay to identify small molecule agonists of the peroxisome proliferator-activated receptor delta (PPARd) signaling pathway (AID 743212; calls by dose curve). In short, it runs like this:
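GeneBLAzer PPARd UAS-bla HEK293H cells (beta-lactamase reporter under UAS control), plated and rested 5 h at 37 C, then exposed to compounds in DMSO at 37 C; LiveBLAzer B/G FRET substrate added, 2 h room temperature, fluorescence read.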

For assay [14] the target is unchanged. Briefly: qHTS assay to identify small molecule antagonists of the peroxisome proliferator-activated receptor delta (PPARd) signaling pathway (AID 743215; active means well fitted inhibition curve with a large enough effect in the signal ratio in the repeat runs, not every such curve was filed as active; the % refers to the signal ratio;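 further: cells stimulated with agonist L165041 at 300 nM final during compound exposure; series mostly up to about 62 µM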). The essentials: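 Inhibition of L165041-driven (300 nM final) PPARd signaling is scored in HEK293H UAS-bla cells. Exposure lasts 17 h at 37 C; beta-lactamase activity is then read by FRET substrate fluorescence after 2 h at room temperature.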

In assay [15] the target is Peroxisome proliferator-activated receptor gamma (Homo sapiens) (UniProt P37231). In words: qHTS assay to identify small molecule antagonists of the peroxisome proliferator-activated receptor gamma (PPARg) signaling pathway (AID 743191; calls by dose curve; further: series mostly up to about 63 µM; nearly all actives have a fitted effect of over 30% in size). The essentials:
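GeneBLAzer PPARg UAS-bla HEK293H cells carrying a UAS-driven beta-lactamase reporter were plated at 3000 cells/well, preincubated 5 h at 37C, then given compound for 17 h at 37C; LiveBLAzer B/G FRET substrate was read after 1 h at room temperature.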

For assay [16], the target named is Vitamin D3 receptor (Homo sapiens) (UniProt P11473). In words: qHTS assay to identify small molecule antagonists of the vitamin D receptor (VDR) signaling pathway (AID 743223; active means well fitted inhibition curve with a large enough effect in the signal ratio in the repeat runs, not every such curve was filed as active; the % refers to the signal ratio). In short, it runs like this:
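VDR-bla cells were treated with compound plus 3 nM final 1alpha,25-dihydroxyvitamin D3 for 16 h at 37C. Beta-lactamase reporter read by B/G FRET substrate fluorescence after 2 h at room temperature. qHTS format.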

Assay [17] in a line: qHTS assay to identify small molecule that activate the aryl hydrocarbon receptor (AhR) signaling pathway - cell viability counter screen (AID 743086). Further: nearly all actives have a fitted effect of over 45% in size. Further: potency means the concentration at half of the fitted maximal effect. The essentials:
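HepG2-AhR-luc (HG2L7.5c1) cells, 4000/well, were preincubated 5 h at 37C, exposed to compound in qHTS format for 24 hr at 37C, then given CellTiter-Fluor for 30 min; viability was read as fluorescence in the reporter wells.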

Inconclusive results are not listed. Calls of active or inactive are those of the source. Unless noted, the call rests on the fitted dose curve; in most records, active means well fitted curve in the direction sought with a large enough effect in the repeat runs; inconclusive means weak or mixed curves; inactive means no such curve, though single readings can be large; an effect the other way counts as inactive or inconclusive.

Sequence of Peroxisome proliferator-activated receptor delta (Homo sapiens) (Q03181 whole entry, looked up): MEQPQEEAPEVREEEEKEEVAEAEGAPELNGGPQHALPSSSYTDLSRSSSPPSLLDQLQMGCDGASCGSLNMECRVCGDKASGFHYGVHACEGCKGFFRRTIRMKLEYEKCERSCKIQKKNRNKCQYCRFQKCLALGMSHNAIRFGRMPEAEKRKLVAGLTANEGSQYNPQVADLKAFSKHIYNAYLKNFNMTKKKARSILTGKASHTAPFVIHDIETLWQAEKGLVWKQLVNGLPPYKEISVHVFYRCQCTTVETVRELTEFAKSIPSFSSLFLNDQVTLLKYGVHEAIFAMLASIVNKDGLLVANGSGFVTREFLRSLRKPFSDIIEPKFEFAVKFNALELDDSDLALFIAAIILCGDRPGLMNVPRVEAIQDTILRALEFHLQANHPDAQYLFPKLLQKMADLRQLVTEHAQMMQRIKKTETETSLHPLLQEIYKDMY
Sequence of Peroxisome proliferator-activated receptor gamma (Homo sapiens) (P37231 whole entry, looked up): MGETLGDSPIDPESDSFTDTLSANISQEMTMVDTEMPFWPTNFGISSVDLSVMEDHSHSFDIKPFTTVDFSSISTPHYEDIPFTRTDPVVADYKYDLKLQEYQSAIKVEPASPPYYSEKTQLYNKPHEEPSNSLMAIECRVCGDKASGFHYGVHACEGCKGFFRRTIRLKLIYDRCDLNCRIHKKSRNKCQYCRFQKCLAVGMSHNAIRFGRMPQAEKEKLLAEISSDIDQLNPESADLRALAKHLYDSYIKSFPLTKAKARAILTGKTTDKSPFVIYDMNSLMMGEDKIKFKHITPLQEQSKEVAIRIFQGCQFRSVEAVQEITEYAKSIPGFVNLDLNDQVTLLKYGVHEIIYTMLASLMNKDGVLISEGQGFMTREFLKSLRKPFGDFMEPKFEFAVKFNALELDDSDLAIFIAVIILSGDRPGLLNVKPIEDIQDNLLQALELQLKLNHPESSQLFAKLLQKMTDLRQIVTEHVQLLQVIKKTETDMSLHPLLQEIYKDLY
Sequence of Bile acid receptor (Homo sapiens) (Q96RI1 whole entry, looked up): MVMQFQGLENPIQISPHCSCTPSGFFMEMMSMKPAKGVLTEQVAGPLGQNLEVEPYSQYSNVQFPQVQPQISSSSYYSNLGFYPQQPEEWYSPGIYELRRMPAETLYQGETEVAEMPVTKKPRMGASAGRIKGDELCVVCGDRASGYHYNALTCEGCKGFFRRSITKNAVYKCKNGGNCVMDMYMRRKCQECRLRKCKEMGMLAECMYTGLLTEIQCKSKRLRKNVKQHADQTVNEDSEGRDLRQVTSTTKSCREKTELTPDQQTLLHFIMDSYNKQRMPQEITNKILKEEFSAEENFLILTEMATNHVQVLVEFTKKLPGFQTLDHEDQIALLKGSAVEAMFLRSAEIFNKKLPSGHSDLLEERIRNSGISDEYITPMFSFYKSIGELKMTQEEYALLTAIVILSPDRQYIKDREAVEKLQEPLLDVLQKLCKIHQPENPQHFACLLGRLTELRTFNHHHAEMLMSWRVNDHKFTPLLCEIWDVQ
Sequence of Vitamin D3 receptor (Homo sapiens) (P11473 whole entry, looked up): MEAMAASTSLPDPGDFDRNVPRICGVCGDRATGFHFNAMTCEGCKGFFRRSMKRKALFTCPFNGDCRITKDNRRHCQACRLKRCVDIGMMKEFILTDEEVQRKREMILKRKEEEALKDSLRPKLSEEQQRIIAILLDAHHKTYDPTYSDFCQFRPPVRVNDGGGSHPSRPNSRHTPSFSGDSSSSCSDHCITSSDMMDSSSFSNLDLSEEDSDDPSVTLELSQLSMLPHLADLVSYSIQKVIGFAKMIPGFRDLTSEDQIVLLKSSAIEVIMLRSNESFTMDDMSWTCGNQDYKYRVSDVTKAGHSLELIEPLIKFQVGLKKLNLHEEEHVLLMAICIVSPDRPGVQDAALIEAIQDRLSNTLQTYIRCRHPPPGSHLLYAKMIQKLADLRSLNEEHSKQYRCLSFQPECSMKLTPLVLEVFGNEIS

Turning to `CCN(CC)c1ccc(C(=C2C=CC(=[N+](CC)CC)C=C2)c2cc(S(=O)(=O)O)ccc2S(=O)(=O)[O-])cc1`, the Potency entry in assay [1], in assay [2], in assay [3], in assay [4], in assay [5] and in assay [6] was “inactive” each time. Moreover, the Potency result in assay [7], in assay [8], in [9] and in assay [10] was “inactive” in each case.
As to `CCCC(=O)Nc1ccc(O)c(C(C)=O)c1`, the Potency result in assay [1], in assay [2], in assay [3], in assay [11], in [4] and in assay [12] was “inactive” throughout. Further, the Potency entry in [13], in [14], in assay [7] and in assay [9] was “inactive” in each case.
In the case of `C[C@@H]1C[C@H]2[C@@H]3CCC4=CC(=O)C=C[C@]4(C)[C@@]3(F)[C@@H](O)C[C@]2(C)[C@@]1(O)C(=O)COC(=O)c1ccncc1`, the Potency result in [15], in assay [1], in assay [2], in assay [3], in assay [11] and in assay [4] was “inactive” each time. Besides, the Potency entry in assay [12], in assay [13], in [9] and in assay [10] was “inactive” each time. For the same compound, in assay [16], the call was inactive.
As for `CCCCC`, the Potency result in assay [17], in [2], in assay [3], in assay [11], in assay [4] and in [12] was “inactive” in each case. The Potency entry in [13], in assay [5], in [14], in assay [6], in [7] and in assay [8] was “inactive” each time. Further, the Potency result in assay [9] and in [10] was “inactive” in each case.
In the case of `CCOC(=O)C(O)c1ccccc1` (configuration not stated), the Potency result in assay [15], in assay [1], in assay [2], in assay [3], in assay [4] and in assay [12] was “inactive” in each case. The Potency result in [5], in assay [7] and in [9] was “inactive” in each case. Besides, the compound was classed as inactive in [16].
`Cc1ccccc1S(=O)(=O)O`: the Potency result in assay [17], in assay [1], in assay [2], in [3], in [11] and in assay [4] was “inactive” each time. For the same compound, the Potency result in [12], in assay [5], in assay [7] and in [9] was “inactive” each time.
Turning to `CCC(C)c1cc(C(C)(C)C)c(O)c(C(C)(C)C)c1` (configuration not stated), the Potency entry in [17], in assay [1], in [3], in assay [5], in [14] and in [9] was “inactive” throughout. Also, the Potency result in [10] was “inactive”.
`COc1cc2c(cc1OC)C(C(C(=O)N(CCc1ccc(OC)c(OC)c1OC)CCc1ccc(OC)c(OC)c1OC)c1ccccc1)=NCC2` (configuration not stated): the Potency in assay [17] was 8.41 µM (active). The Potency result in [1], in assay [2], in assay [3], in assay [11], in assay [4] and in assay [12] was “inactive” in each case. Further, the Potency entry in [13], in assay [5], in assay [14] and in [9] was “inactive” throughout.
Turning to `CC(C)O.CC(C)O.CCOC(=O)/C=C(\C)O.CCOC(=O)/C=C(\C)O.[Ti]`, the Potency entry in assay [17], in assay [3], in [11], in [4], in [12] and in assay [5] was “inactive” throughout. Moreover, the Potency entry in assay [7] and in assay [10] was “inactive” each time.
For `COc1ccc2cccc(CCNC(C)=O)c2c1`, the Potency entry in assay [15], in assay [1], in assay [2], in assay [3], in assay [4] and in assay [12] was “inactive” each time. For the same compound, the Potency result in assay [5], in [7], in [9] and in assay [10] was “inactive” throughout.
Regarding `O=C(O)c1nc(Cl)c(Cl)c(Cl)c1Cl`, the Potency result in [17], in assay [1], in [3], in assay [11], in assay [4] and in assay [12] was “inactive” in each case. The Potency result in [13], in [14], in [7] and in assay [9] was “inactive” throughout.
For the compound `Cc1ccc(C(C)OC(=O)C2(C)CCC(C(=O)O)C2(C)C)cc1` (configuration not stated), the Potency entry in [1], in assay [2], in [3], in assay [11], in assay [4] and in [13] was “inactive” in each case. For the same compound, the Potency result in assay [9] and in assay [10] was “inactive” each time.
On to `CN1Cc2cc(C(=O)N3CCC(C4CCNCC4)CC3)ccc2NC(CC(=O)O)C1=O` (configuration not stated), for which the Potency entry in assay [1], in assay [2], in assay [3], in assay [11], in assay [4] and in assay [12] was “inactive” in each case. Moreover, the Potency result in [13], in assay [5], in [14] and in assay [9] was “inactive” throughout.
For the compound `COc1cc2nc(Cl)nc(N)c2cc1OC`, the Potency entry in [3], in [11], in assay [4], in [12], in [5] and in assay [9] was “inactive” each time. In assay [10], the Potency entry is “inactive”. In addition, the compound was called inactive in assay [16].

Source of the values: PubChem BioAssay (Tox21).
